# Results as given in the supplement of paper PMC7156485.
# ± gives the standard deviation of the averaged measurements.
# Key:
# Conditions in all cases: concentration: 10 µM; 24 h
# HCC1569 [1] = test: cell number relative to DMSO (% of DMSO); higher = more cells (less growth inhibition / toxicity)
# In short: (§1)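 In 384-well plates holding 800 HCC1569 or TDF cells per well in RPMI with 10% FBS, compounds were tested at 10 µM for 24 h at 37 °C in triplicate. Fixation used 3.7% formaldehyde. Staining used a rabbit anti-H1.0 antibody with an AlexaFluor 647 secondary, plus DAPI. Each value, H1.0 nuclear intensity or cell number, is a median of replicates shown as percent of the plate control, and HCC1569 values were smoothed for positional effects.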
# TDF [2] = test: as above
# In short: as §1
# TDF [3] = test: H1.0 immunofluorescence intensity relative to DMSO (% of DMSO); higher = stronger H1.0 induction, active = 120 or more
# In short: as §1
# HCC1569 [4] = test: H1.0 immunofluorescence intensity relative to DMSO (% of DMSO); higher = stronger H1.0 induction, active = 140 or more
# In short: as §1
# 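Throughout, for H1.0 immunofluorescence intensity relative to DMSO: TDF is a line of transformed human dermal fibroblasts of mesenchymal origin.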
# 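Throughout, for cell number relative to DMSO: TDF denotes transformed human dermal fibroblasts of mesenchymal origin.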
Structure (SMILES),cell number (HCC1569 [1]),cell number (TDF [2]),H1.0 immunofluorescence intensity (TDF [3]),H1.0 immunofluorescence intensity (HCC1569 [4])
Cc1cccc(C=Cc2ccccc2)n1,101,104,96.7 (inactive),100 (inactive)
COc1c2occc2cc2ccc(=O)oc12 [Xanthotoxin],101,104,106 (inactive),103 (inactive)
Cc1nc(C)c(C)nc1C [Tetramethylpyrazine],106,108,92.9 (inactive),94.2 (inactive)
O=C(O)CCCCC=CCC(O)C=CC=CC=CC(O)CCCC(=O)O (centres undefined) [20-Carboxy-leukotriene B4],102,103,91.1 (inactive),102 (inactive)
CCCCCC=CCC=CCCCCCCCCCC(=O)O [Eicosadienoic acid],103 ± 1.2,92.6 ± 7.5,100 (inactive),96.4 (inactive)
O=C(NC(Cc1cc(=O)[nH]c2ccccc12)C(=O)O)c1ccc(Cl)cc1 (centres undefined) [Rebamipide],104,99.7,93.2 (inactive),105 (inactive)
C[C@H](N[C@@H](CCc1ccccc1)C(=O)O)C(=O)N1CCC[C@H]1C(=O)O.O.O,102,94.9,101 (inactive),109 (inactive)
CC(C)N(CCC(=O)c1ccc2ccccc2c1)Cc1ccccc1.Cl [JAK3 Inhibitor IV],101,97,96.1 (inactive),110 (inactive)
COc1ccc2ccc(=O)oc2c1CC=C(C)C [Osthole],97.3,92.5,103 (inactive),99.9 (inactive)
COc1ccc(C(=O)Nc2sc3c(c2C(N)=O)CCCC3)cc1OC [Flt-3 Inhibitor],96.7,105,94.7 (inactive),119 (inactive)
Nc1ncnc2c1ncn2C1CCCC1 [9-cyclopentyladenine],102,113,95.1 (inactive),84.6 (inactive)
CCCCC=CCCCCCCCCC(=O)O [10(E)-Pentadecenoic acid],103,95.8,110 (inactive),101 (inactive)
CS(=O)(=O)O.C[C@H](NCc1ccc(OCc2cccc(F)c2)cc1)C(N)=O,99.7,102,97.6 (inactive),98.6 (inactive)
COc1ccc(-c2cc3c(C)nc(N)nc3n(C3CCC(OCCO)CC3)c2=O)cn1 (centres undefined),35,51,97.8 (inactive),191 (active)
CC1(NCC(O)COc2cccc3[nH]ccc23)CCC(C(C)(C)NC(=O)CBr)CC1 (centres undefined) [Pindobind-5HT1A],61.4,10.4,135 (active),178 (active)
CC(=O)OC12COC1CC(O)C1(C)C(=O)C(O)C3=C(C)C(OC(=O)C(O)C(NC(=O)OC(C)(C)C)c4ccccc4)CC(O)(C(OC(=O)c4ccccc4)C21)C3(C)C (centres undefined) [Docetaxil],61.6,13,147 (active),144 (active)
CN(C)CCC=C1c2ccccc2CCc2ccccc21.Cl [Amitriptyline hydrochloride],100,100,104 (inactive),94.1 (inactive)
CN(C)CCC=C1c2ccccc2Sc2ccc(Cl)cc21.Cl [Chlorprothixene hydrochloride],90.2,106,116 (inactive),127 (inactive)
CCCCCCCCCCCCCCCCCCCC(=O)O [Eicosanoic acid],99.8,102,102 (inactive),101 (inactive)
COc1ccccc1OCC(O)CN1CCN(CC(=O)Nc2c(C)cccc2C)CC1.Cl.Cl (centres undefined) [Ranolazine dihydrochloride],104,107,97.9 (inactive),99.9 (inactive)
CC1CNc2c(cccc2S(=O)(=O)N[C@@H](CCCN=C(N)N)C(=O)N2CC[C@@H](C)C[C@@H]2C(=O)O)C1.O (some centres undefined),102,104,89.5 (inactive),105 (inactive)
C[N+](C)(C)C(Cc1c[nH]c(=S)[nH]1)C(=O)[O-] (centres undefined) [Ergothioneine],100,103,101 (inactive),99.9 (inactive)
COC(=O)C1=C(C)NC(C)=C(C(=O)OC)C1c1ccccc1[N+](=O)[O-] [Nifedipine],99.06 ± 0.47,102 ± 7,94.7 (inactive),104 (inactive)
NCCCCC(NC(CCc1ccccc1)C(=O)O)C(=O)N1CCCC1C(=O)O (centres undefined) [Lisinopril],105,99.8,97.2 (inactive),98.8 (inactive)
O=C1Cc2c([nH]c3ccc(Br)cc23)-c2ccccc2N1 [Kenpaullone],76.3 ± 6.3,93.1 ± 3.2,91.6 (inactive),101 (inactive)
CCC(CO)Nc1nc(NCc2ccccc2)c2ncn(C(C)C)c2n1 (centres undefined) [Roscovitine],93.4,99,93.9 (inactive),103 (inactive)

Structure (SMILES),cell number (HCC1569 [1]),cell number (TDF [2]),H1.0 immunofluorescence intensity (TDF [3]),H1.0 immunofluorescence intensity (HCC1569 [4])
COc1cc2ncn(-c3cc(OCc4ccccc4S(C)(=O)=O)c(C#N)s3)c2cc1OC [IKK-3 Inhibitor IX],85.9,109,84.2 (inactive),127 (inactive)
CCC12CCCN3CCc4c(n(c5ccccc45)C(O)(C(=O)OC)C1)C32 (centres undefined) [Vincamine],101,95.8,102 (inactive),86.2 (inactive)
CCCCNc1c(C(=O)OCC)c(C)nc2c1cnn2CC [Tracazolate],105,108,92.8 (inactive),107 (inactive)
Nc1nc(=O)c2ncc(=O)[nH]c2[nH]1 [Isoxanthopterin],104,108,92.2 (inactive),94.9 (inactive)
CCOc1cc2ncnc(Nc3cccc(Br)c3)c2cc1OCC [Compound 56],76.2,94,92.6 (inactive),144 (active)
CCCCCC=CC=CC(O)CCCCCCCC(=O)O (centres undefined),104,100,100 (inactive),100 (inactive)
COc1ccc(C(=O)Nc2sc3c(c2C(N)=O)CCCC3)cc1OC,98.8,109,94.4 (inactive),121 (inactive)
Cc1[nH]c2ccccc2c1CC(=O)N[C@@H](Cc1ccccc1)C(=O)N(C)c1ccccc1,100,109,88.8 (inactive),119 (inactive)
Br.CN=c1nc(-c2ccccc2)n(-c2ccccc2)s1,97.5,107,90.9 (inactive),111 (inactive)
"Oc1cc(O)c2c(c1)OC(c1ccc(O)c(O)c1)C(O)C2 (single isomer, unassigned; (+)) [(+)-Catechine]",102,105,91.8 (inactive),88.4 (inactive)
CCCCCCCCCCCCCCC(O)C(O)C(CO)NC(C)=O (centres undefined) [C2 Phytoceramide],79.1,86.5,110 (inactive),101 (inactive)
"Cl.O[Si](CCCN1CCCCC1)(c1ccc(F)cc1)C1CCCCC1 (centres undefined) [Hexahydro-sila-difenidol hydrochloride, p-fluoro analog]",97.5,88.2,102 (inactive),105 (inactive)
CCCCCC(O)C=CC1C(O)CC(O)C1CC=CCCCC(=O)O (racemic),106,105,88.4 (inactive),99.4 (inactive)
Cc1ccc(-c2cc(C(F)(F)F)nn2-c2ccc(S(N)(=O)=O)cc2)cc1 [Celecoxib],97.7,103,99.1 (inactive),106 (inactive)
O=c1c(OC2OC(C(O)CO)C(O)C2O)c(-c2ccc(O)c(O)c2)oc2cc(O)cc(O)c12 (centres undefined) [Isoquercitrine],103,105,102 (inactive),87.9 (inactive)
O=C(Nc1cc(Cl)cc2c1[nH]c1cnccc12)c1cccnc1 [IKK Inhibitor X],98.7,91.8,101 (inactive),106 (inactive)
CCN(CC)CCOC(=O)C1(C2CCCCC2)CCCCC1.Cl [Dicyclomine hydrochloride],100,96.7,99.8 (inactive),93.1 (inactive)
COc1ccc2[nH]c(S(=O)Cc3ncc(C)c(OC)c3C)nc2n1 (centres undefined) [Tenatoprazole],103,104,106 (inactive),100 (inactive)
CCOC(=O)C1=C(COCCN)NC(C)=C(C(=O)OC)C1c1ccccc1Cl (centres undefined) [Amlodipine],98.4,106,93.5 (inactive),106 (inactive)
CC(O)(P(=O)([O-])O)P(=O)([O-])O [Etidronate],101,106,102 (inactive),111 (inactive)
Cc1cccc(C#Cc2ccccc2)n1.Cl [6-Methyl-2-(phenylethynyl)pyridine hydrochloride],99.9,105,91.5 (inactive),96.7 (inactive)
CCN1CCN(C(=O)NC(C(=O)NC2C(=O)N3C(C(=O)O)=C(CSc4nnnn4C)CSC23)c2ccc(O)cc2)C(=O)C1=O (centres undefined) [Cefoperazone acid],100,103,91.9 (inactive),102 (inactive)
O=C1NC(=O)c2cc(Nc3ccc(F)cc3)c(Nc3ccc(F)cc3)cc21 [PKCbII/EGFR Inhibitor],95.1,111,89.7 (inactive),121 (inactive)
CCCNCC(O)COc1ccccc1C(=O)CCc1ccccc1.Cl [(S)-(-)-propafenone hydrochloride],98.4,104,90.3 (inactive),111 (inactive)
CN(C)CCCn1cc(C2=C(c3c[nH]c4ccccc34)C(=O)NC2=O)c2ccccc21,86.2,79.5,115 (inactive),139 (inactive)
